Reference: PubChem BioAssay AID1259343 (VanderVen Lab, College of Veterinary Medicine, Cornell …, 2017)
In all, about 6,200 compounds went through this assay and about 2,900 (47%) were called active. The set was probably picked from earlier hits. Some of the results follow. Unmarked numbers belong to inactive results. Cut-off read from the data, not from the text of the source: active = inhibition above about 50%; inactive = the rest.

Assay: Mycobacterium tuberculosis growth inhibition, primary screen (AID 1259343)
Details: inhibition: at 10 µM, hits give high values; outcome: 10 uM

Row | SMILES | inhibition
1 | Cc1ccc(-n2[nH]c(C)c(N=Nc3cccc(-c4cccc(C(=O)O)c4)c3O)c2=O)cc1C | 83.7% (active)
2 | c1csc(-c2noc(CSc3nc4ccccc4o3)n2)c1 | 100% (active)
3 | CN(C)c1ccc(Nc2nc(-c3cccs3)cs2)cc1 | 18.8%
4 | CCc1sc(C(=O)OCC(=O)N(C)CC(=O)Nc2ccc(C)cc2)cc1C | -39.5%
5 | COc1ccc(C23CC4CC(CC(C(=O)O)(C4)C2)C3)c(F)c1 | 21.2%
6 | Clc1ccc(Cn2ncc3c(Nc4ccc(Cl)cc4)ncnc32)cc1 | 9.84%
7 | O=S(=O)(Nc1ncnc2sc3c(c12)CCC3)c1cccs1 | 101% (active)
8 | FC(F)(F)c1cc(-c2ccco2)nc2c1cnn2Cc1cccnc1 | 37%
9 | C=CCNC(=O)c1cccc(I)c1 | -37.8%
10 | Cc1nc(SCc2nc3ccccc3o2)c2ccccc2n1 | 51.7% (active)
11 | O=C(NCC1CCCC1)n1ccnc1 | 79.2% (active)
12 | CCOc1cc(C(=O)Nc2cc(C)nn2-c2nc(C)c(CC)c(=O)[nH]2)cc(OCC)c1OCC | -22.4%
13 | O=C(CC1CCCC1)Nc1ccc(S(=O)(=O)C(F)F)cc1 | 11.8%
14 | Cc1ccc(CC(=O)C(C#N)c2nc3sc(C)c(C)c3c(=O)[nH]2)cc1 (stereo not given) | 37.3%
15 | Oc1ccc(-c2csc(Cc3ccccc3)n2)cc1O | 30.3%
16 | O=C(C=Cc1cccs1)NC1CCCC1 | 21.5%
17 | Cc1ccccc1CON=Cc1cccc([N+](=O)[O-])c1 | 54.1% (active)
18 | CC(Sc1nnc(-c2ccc(Br)cc2)o1)C(N)=O (stereo not given) | 86% (active)
19 | c1ccc(-c2nc3c(ccc4ccccc43)[nH]2)cc1 | 89.8% (active)
20 | CCOC(=O)CSc1ncnc2c1nnn2-c1ccc(OC)cc1 | 3.35%
21 | COc1ccccc1N1C(=O)C(Cl)=C(Nc2ccc(S(N)(=O)=O)cc2)C1=O | -0.54%
22 | Cc1cc(C(=O)N2CCCC(C(=O)c3ccc(-c4ccccc4)cc3)C2)no1 (stereo not given) | 79.4% (active)

Row | SMILES | inhibition
23 | CC(C)(C#N)C(=O)Nc1cc(-c2ccccc2F)no1 | 88.7% (active)
24 | N#Cc1ccccc1-c1ccc(COc2coc(CN3CCN(C(=O)c4ccc([N+](=O)[O-])o4)CC3)cc2=O)cc1 | 102% (active)
25 | COc1cccc(C(C)N(C)Cc2nc(COc3ccccc3)no2)c1 (stereo not given) | 71.8% (active)
26 | Cc1sc(NC2CCCC2)nc1-c1ccc(F)c(F)c1 | 34.8%
27 | Cc1ccc(OCC(O)Cn2c(C)nc3sc4c(c3c2=O)CCC4)cc1 (stereo not given) | 64.5% (active)
28 | Nc1c(C(=O)CCC(=O)O)oc2ccc(Cl)cc12 | 20.1%
29 | CC1(C)C2(Cl)C(Cl)C(Cl)C(Cl)(C(Cl)Cl)C1(Cl)C2Cl (stereo not given) | 65.2% (active)
30 | O=C(Nc1nnc(-c2ccc3c(c2)CCCC3)o1)c1ccc([N+](=O)[O-])s1 | 101% (active)
31 | N=C1SCC(=O)N1c1ncc(Cc2ccccc2)s1 | 102% (active)
32 | CN(c1cccc(O)c1)S(=O)(=O)c1cc(Cl)sc1Cl | -2.74%
33 | O=C(Nc1cccc(-c2ccc(F)cc2)c1)C1CCCN(C2CCSCC2)C1 (stereo not given) | 86.7% (active)
34 | N#Cc1ccccc1Sc1ccc(C(N)=O)cc1 | -41.2%
35 | COc1cc(-c2ccc(=O)n(Cc3ccccc3C)n2)cc(OC)c1OC | inactive
36 | CCCCCC(=O)NN=Cc1ccc([N+](=O)[O-])cc1 | 100% (active)
37 | CCOc1ccc(OCCCOc2ccc(Cl)c(C)c2)cc1 | 44.9%
38 | Cc1csc(NC(=O)c2ccc(COc3cccc4c3OC(C)(C)C4)cc2)n1 | 92.8% (active)
39 | O=C(O)c1cc(-c2cccs2)nn1-c1ccc(Cl)c(Cl)c1 | 51.3% (active)
40 | Cc1nc(C)c(CN2CCC(C(=O)Nc3ccc(-n4cccn4)cc3)CC2)nc1C | 83.6% (active)
41 | FC1(F)Oc2ccc(NCc3nc(-c4ccsc4)no3)cc2O1 | 48.7%
42 | CC(=O)N=c1c(Nc2ccc(Cl)cc2)nc(=O)[nH]n1C | 85.5% (active)
43 | CN=c1scc(C)n1N=Cc1cc(Br)c(O)c(Br)c1 | -24.1%
44 | Fc1ccc(Oc2cc(Cl)ncn2)cc1 | 73.1% (active)

Row | SMILES | inhibition
45 | Fc1ccc(Cn2nnc3c(=S)nc[nH]c32)cc1 | 101% (active)
46 | Cc1cc(C)cc(N2C(=O)C3N=NN(c4ccc(Br)c(C)c4)C3C2=O)c1 (stereo not given) | 89% (active)
47 | Cc1cc(=O)[nH]c(-n2nc(C)cc2NC(=O)c2ccc(-c3ccccc3)cc2)n1 | 100% (active)
48 | Fc1ccc(NN=Cc2c[nH]c3ccccc23)c(F)c1 | 90.6% (active)
49 | O=[N+]([O-])c1ccc(Sc2ccc([N+](=O)[O-])cc2)cc1 | 57.3% (active)
50 | Cc1cc(N2CCCCC2)nc(Nc2ccc(NS(=O)(=O)c3ccc4nc(C)sc4c3)cc2)n1 | 25.5%
51 | O=S(=O)(NCc1ccc2c(c1)OCO2)c1ccc(F)c(C(F)(F)F)c1 | 26.9%
52 | O=C1c2ccccc2-c2nc3nonc3nc21 | 103% (active)
53 | COc1ccccc1OS(=O)(=O)CCS(=O)(=O)c1ccc(Cl)cc1 | 33.8%
54 | O=C(NC1CCCCC1)c1cnccn1 | 47.9%
55 | Cc1cc(=O)[nH]c(-n2nc(C3CC3)cc2NC(=O)COc2ccc(F)cc2)n1 | 99.9% (active)
56 | COc1ccccc1OCC(=O)N1CCC(Oc2nc3c(C)cccc3s2)CC1 | 20.8%
57 | O=C(O)C1CCN(C(=O)c2ccc(-c3ccc(Cl)cc3)s2)CC1 | 1.69%
58 | O=C(NNC(=O)C12CC3CC(CC(C3)C1)C2)c1sccc1-n1cccc1 | 61.1% (active)
59 | O=C(COc1ccccc1)N1CCc2ccc(O)cc2C1 | 68.5% (active)
60 | O=C(CSc1nncs1)Nc1ccc2oc3ccccc3c2c1 | 92.2% (active)
61 | c1ccc(C(Cn2cncn2)NCc2cccs2)cc1 (stereo not given) | -11.6%
62 | O=C(c1ccc(Oc2ccccc2)cc1)C1CCCN(C(=O)c2cnsn2)C1 (stereo not given) | 64.4% (active)
63 | C=CCSc1nnc(-c2cc(Br)ccc2N)c(=O)[nH]1 | 76.5% (active)
64 | c1ccc(N2CCN(c3ccccn3)CC2)cc1 | 61.2% (active)
65 | COc1ccccc1N1CCN(Cn2nc(C3COc4ccccc4O3)oc2=S)CC1 (stereo not given) | 49.9%
66 | Cc1ccc(-n2nc(C)c3c(=O)c(C(=O)N4c5ccccc5CC4C)c[nH]c32)cc1 (stereo not given) | 54.2% (active)

Row | SMILES | inhibition
67 | Cc1cccc(C)c1OCC(O)Cn1cnc2ccc(Br)cc2c1=O (stereo not given) | 33.4%
68 | COCCCN=C1NN=C(c2cc(C)n(Cc3ccco3)c2C)CS1 | 63.8% (active)
69 | c1cc2c(c(-c3cccc4[nH]ccc34)c1)CCNC2 | 73.2% (active)
70 | C(=Nn1c(-c2ccc3c(c2)OCCO3)csc1=NC1CCCCC1)c1cccnc1 | 9.36%
71 | COc1ccc(OCCCCOc2ccc(Br)cc2)cc1 | 81.2% (active)
72 | O=c1nc(SC/C=C/c2ccccc2)nc2ccccn12 | -19.1%
73 | CCc1nc2ccc(C(=O)NCCOc3ccc(OC)cc3)cn2c1N(C=O)Cc1ccc(OC)cc1 | 47%
74 | CC1CCc2[nH]c3c(C(=O)NCC4CN(C)CCO4)cccc3c2C1 (stereo not given) | 39.4%
75 | CN(Cc1ccc(Cl)cc1)c1nccc(-c2cc(C(=O)O)ccn2)n1 | 17.6%
76 | CCCc1cc(=O)[nH]c(-n2nc(C)cc2NC(=O)C(C)(C)Oc2ccc(Cl)cc2)n1 | 2.87%
77 | CCOC(=O)c1nn(-c2ccc(C(C)C)cc2)c(=O)c2c(N)scc12 | 101% (active)
78 | N#Cc1c(Cl)cccc1NCC1CN(Cc2ccccc2)CCO1 (stereo not given) | 57.3% (active)
79 | Cc1ccccc1OCC(=O)Nc1ccc2c(c1)CCC(=O)N2CCC(C)C | 9.17%
80 | Fc1ccc(COc2ccc(-c3nnco3)cc2)c(Cl)c1 | 55.8% (active)
81 | O=S(=O)(c1ccc(Cl)cc1)N1CCCC2CCCCC21 (stereo not given) | 23.9%
82 | O=C1NC(=O)C(=Cc2cc(Br)c(Sc3ccc(Cl)cc3)o2)S1 | 85.2% (active)
83 | NC(=S)NN=Cc1c[nH]c2ccccc12 | inactive
84 | CC1C/C(=C\c2cccnc2)C(=O)/C(=C/c2cccnc2)C1 (stereo not given) | 63% (active)
85 | O=C(CSC1CCCCC1)NC1CCCC1 | -47.7%
86 | COc1ccc(NC(=O)C(C)n2cccn2)cc1Cl (stereo not given) | 8.88%
87 | COc1cc(/C=C/CN2CCCC(C(=O)Nc3ccc(-c4ccco4)cc3)C2)ccc1O (stereo not given) | 45.7%
88 | O=S(=O)(c1cccs1)n1nnc2ccccc21 | 52.1% (active)

Row | SMILES | inhibition
89 | COC(=O)c1ccc(NC(=O)N2CCCC(C(=O)c3sccc3C)C2)cc1 (stereo not given) | -5.44%
90 | Cc1cccc(OC2CN(c3nc(-c4ccccn4)nc4c3CCNC4)C2)c1 | 26.7%
91 | O=C(O)c1cc(-c2ccccc2F)nc2cc(-c3ccc(Cl)cc3)nn12 | 88.1% (active)
92 | Cc1cnc(C(=O)NCc2ccc3c(c2)OCO3)cn1 | 63.5% (active)
93 | Oc1ccc2oc3c(c2c1)CCCC3 | 44.4%
94 | COC(=O)c1ccc(-c2noc(CN3CCCN(C(=O)c4ccco4)CC3)n2)cc1 | 84.3% (active)
95 | COC(=O)C1CCCc2c1ccn2CC=C(C)C (stereo not given) | 27.3%
96 | CNc1cc(C)nc(NCc2cc(C)cc3c(C)c(C)[nH]c23)n1 | 41.1%
97 | CC(NC(=O)C1Cc2cc(Cl)ccc2O1)c1ccc(F)c(F)c1 (stereo not given) | 59.3% (active)
98 | O=C(CNc1ccc(Cl)cc1F)N1CCCc2ccccc21 | 50.7% (active)
99 | Cc1ccc(NC(=O)c2cc(C)n(C3CC3)c2C)c(C)c1 | 12.4%
100 | O=C(CN1CCc2ccccc21)NC(=O)NCc1ccccc1 | 20.7%
101 | Cc1oc(-c2cc3c(cc2Cl)OCO3)nc1CN1CCCC1c1ccc(F)cc1 (stereo not given) | 19.7%
102 | O=C1CC(=O)CC2(CCCC2)C1 | 22.1%
103 | Cc1nc(-n2nc(-c3cccs3)cc2NC(=O)C2CC2)[nH]c(=O)c1C | -19.4%
104 | COc1cccc(OC)c1OCCCOc1ccc(C)cc1Cl | 47.8%
105 | O=c1[nH]c2c(Br)c(Br)c(Cl)cc2o1 | inactive
106 | CCOc1ccc(OCCCOc2ccccc2OC)cc1 | 9.51%
107 | N#CCc1ccc(Oc2ccc(C(=O)O)cc2)cc1 | 34.3%
108 | N#Cc1ccc(NCCc2cccc(F)c2)cn1 | 36.5%
109 | O=c1[nH]n(-c2ccc([N+](=O)[O-])cc2)c(=O)c2ccccc12 | 90% (active)
110 | O=S(=O)(Nc1ccc(Br)cc1F)c1ccc(Cl)c(C(F)(F)F)c1 | 88.3% (active)
